Among the test systems are MOLT-4 leukemia; OVCAR-8 ovarian; OVCAR-5 ovarian; OVCAR-4 ovarian; SK-OV-3 ovarian; IGROV1 ovarian; OVCAR-3 ovarian; HS 578T breast; NCI/ADR-RES ovarian; T-47D breast; BT-549 breast; MDA-MB-435 melanoma; SW-620 colon; MCF7 breast; HCT-116 colon; HCC-2998 colon; KM12 colon; SR leukemia; RPMI-8226 leukemia.
Holding throughout (assay): NCI-60 one-dose screen, 48 h (100 = growth as untreated, 0 = no growth, -100 = all killed)
Holding throughout (conditions): 10 µM unless noted

Each structure is given as a SMILES string. This is part of a sample that, as a whole, favours compounds with a hit. Of some 83,000 tested, about 20% had one in any assay.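 Growth was measured after 48 h exposure to one concentration of compound in 96-well plates. Values under 10 count as active.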 Unmarked numbers belong to inactive results. Calls of active or inactive are those of the source.

`CC(C)(C)C(=O)OCOP(=O)(NCc1ccccc1)C1CCCN(O)C1=O` (stereo not drawn): the growth with MOLT-4 leukemia was 9.06% (active); in the assay with OVCAR-8 ovarian, 14.2%; in the assay on OVCAR-5 ovarian it was 94.5%; in the assay on OVCAR-4 ovarian, 19.9%; in the assay on SK-OV-3 ovarian it was 59.7%; with IGROV1 ovarian, 19.4%. The growth in the assay with OVCAR-3 ovarian was -6.7% (active); with HS 578T breast, 14.7%; with NCI/ADR-RES ovarian it was 13.5%; in the assay with T-47D breast, 23.3%; in the assay on BT-549 breast, 28%; with MDA-MB-435 melanoma it was 39.4%. Moreover, the growth in the assay on SW-620 colon is 30.1%; with MCF7 breast, 19.3%; with HCT-116 colon it was 7% (active); in the assay on HCC-2998 colon it was 24.7%; with KM12 colon it was -7.5% (active).

In the case of `CCOC(=O)[C@@H](C)C[C@H](Cc1ccccc1)NC(=O)c1csc([C@@H](C[C@H](C(C)C)N(C)C(=O)[C@H](CC)NC(=O)[C@H]2CCCCN2C)OC(C)=O)n1`, the growth with SR leukemia was 6.66% (active); in the assay on RPMI-8226 leukemia it was 19.2%; in the assay with OVCAR-8 ovarian, 5.75% (active); with OVCAR-5 ovarian it was 31.5%; in the assay with OVCAR-4 ovarian, 37.4%; in the assay on SK-OV-3 ovarian, 20.9%. Further, the growth in the assay on IGROV1 ovarian was 22.6%; in the assay with OVCAR-3 ovarian, -6.1% (active); in the assay with HS 578T breast, 9.11% (active); in the assay on NCI/ADR-RES ovarian it was 7.74% (active); in the assay with T-47D breast it was 53.1%; in the assay on BT-549 breast, -18.9% (active). Moreover, the growth in the assay on MDA-MB-435 melanoma was -35.7% (active); in the assay with SW-620 colon, 30.3%; with MCF7 breast it was 18.8%; in the assay with HCT-116 colon, -7.81% (active); in the assay with HCC-2998 colon, 3.85% (active); in the assay with KM12 colon, 4.85% (active).

`CCCCCCCCCCCCCCCCCC1OC[C@H](COC(=O)O[C@@H](C(=O)O[C@H]2C[C@@]3(O)[C@@H](OC(=O)c4ccccc4)[C@@H]4[C@]5(OC(C)=O)CO[C@@H]5C[C@H](O)[C@@]4(C)C(=O)[C@H](OC(C)=O)C(=C2C)C3(C)C)[C@@H](NC(=O)c2ccccc2)c2ccccc2)O1` (stereo partly drawn): the growth with SR leukemia is 44.9%; in the assay with RPMI-8226 leukemia it was 17.5%; in the assay on OVCAR-8 ovarian, 61.5%; with OVCAR-5 ovarian, 41.5%; with OVCAR-4 ovarian, 75.5%; in the assay with SK-OV-3 ovarian, 62.8%. Also, the growth with IGROV1 ovarian was 42.9%; in the assay with OVCAR-3 ovarian, 31.9%; in the assay on HS 578T breast, 60.7%; in the assay with NCI/ADR-RES ovarian, 103%; with T-47D breast it was 50.4%; in the assay on BT-549 breast, 53.8%. Further, the growth in the assay on MDA-MB-435 melanoma is -29.7% (active); in the assay with SW-620 colon it was 46.9%; with MCF7 breast it was 25.9%; in the assay with HCT-116 colon, 17.8%; in the assay with HCC-2998 colon it was 54.1%; with KM12 colon it was 26.4%.

Consider `C[N+](C)(C)Cc1cc(Cl)ccc1O`, for which the growth is 104% in the assay on SR leukemia; 76.3% in the assay with RPMI-8226 leukemia; 99.4% in the assay with OVCAR-8 ovarian; 101% in the assay on OVCAR-5 ovarian; 92.8% in the assay on OVCAR-4 ovarian; 110% with SK-OV-3 ovarian. In addition, the growth with IGROV1 ovarian was 95.1%; in the assay on OVCAR-3 ovarian, 109%; with HS 578T breast, 103%; in the assay on NCI/ADR-RES ovarian, 104%; with T-47D breast, 99.4%; in the assay with BT-549 breast, 91.9%. Also, the growth in the assay with MDA-MB-435 melanoma was 106%; in the assay with SW-620 colon it was 97.9%; in the assay with MCF7 breast, 104%; in the assay on HCT-116 colon, 106%; in the assay with HCC-2998 colon, 104%; in the assay on KM12 colon, 108%.

Turning to `C=CCn1cc(C=C2C(=O)N(C)C(=O)N(C)C2=O)c2ccccc21`, the growth in the assay with MOLT-4 leukemia was 97.6%; in the assay on OVCAR-8 ovarian, 83.1%; in the assay on OVCAR-5 ovarian, 14.9%; in the assay on OVCAR-4 ovarian it was 97.6%; with SK-OV-3 ovarian, 87.4%; with IGROV1 ovarian, 95.6%. In addition, the growth in the assay on OVCAR-3 ovarian was 96.1%; in the assay on HS 578T breast, 76%; in the assay on NCI/ADR-RES ovarian it was 101%; with T-47D breast, 88.7%; in the assay on BT-549 breast, 98%; with MDA-MB-435 melanoma, 101%. The growth in the assay with MCF7 breast is 88.3%; in the assay on HCT-116 colon it was 100%; in the assay with HCC-2998 colon it was 98.1%; in the assay with KM12 colon, 102%.

On to `COC(=O)CC12CC(NC(=O)c3csc([C@@H](C[C@H](C(C)C)N(C)C(=O)[C@@H](NC(=O)[C@H]4CCCCN4C)C(C)C)OC(C)=O)n3)(C1)C2`, for which the growth was 20.1% with SR leukemia; 24.4% in the assay on RPMI-8226 leukemia; 30.5% in the assay on OVCAR-8 ovarian; 42.9% in the assay with OVCAR-5 ovarian; 56.1% in the assay with OVCAR-4 ovarian; 18.4% in the assay with SK-OV-3 ovarian. Besides, the growth was 26.3% in the assay on IGROV1 ovarian; -34.3% (active) in the assay with OVCAR-3 ovarian; 45% in the assay on HS 578T breast; -24.1% (active) in the assay with NCI/ADR-RES ovarian; 64.4% in the assay on T-47D breast; -19.8% (active) in the assay with BT-549 breast. In addition, the growth in the assay on MDA-MB-435 melanoma was -39.8% (active); in the assay with SW-620 colon it was 29%; in the assay with MCF7 breast, 20.4%; in the assay with HCT-116 colon it was 9.61% (active); in the assay with HCC-2998 colon, 10.5%; in the assay on KM12 colon it was 11.1%.

On to `CCOC(=S)S[C@H]1C[C@@H]2[C@H](CC[C@]3(C)C(=O)CC[C@@H]23)[C@@]2(C)CCC(=O)C=C12`, for which the growth was 110% in the assay on MOLT-4 leukemia; 100% with OVCAR-8 ovarian; 106% in the assay on OVCAR-4 ovarian; 108% with SK-OV-3 ovarian; 112% in the assay with IGROV1 ovarian; 115% with OVCAR-3 ovarian. Further, the growth in the assay with HS 578T breast was 108%; in the assay on NCI/ADR-RES ovarian, 102%; in the assay on T-47D breast, 108%; in the assay on BT-549 breast, 105%; in the assay on MDA-MB-435 melanoma it was 101%; in the assay on SW-620 colon, 105%. Besides, the growth in the assay with MCF7 breast was 90.6%; with HCT-116 colon, 104%; in the assay with HCC-2998 colon, 106%; in the assay on KM12 colon, 101%.

On to `CC[C@H](C)[C@H](NC(=O)[C@H]1CCCCN1C)C(=O)N(C)[C@H](C[C@@H](OC(C)=O)c1nc(C(=O)N[C@@H](Cc2ccccc2)C[C@H](C)C(=O)OC)cs1)C(C)C`, for which the growth was -7.13% (active) with SR leukemia; 27.5% in the assay on RPMI-8226 leukemia; 16.4% with OVCAR-8 ovarian; 58.1% in the assay with OVCAR-5 ovarian; 51.5% with OVCAR-4 ovarian; 41% in the assay with SK-OV-3 ovarian. The growth in the assay on IGROV1 ovarian is 25.9%; in the assay with OVCAR-3 ovarian it was -0.916% (active); in the assay on HS 578T breast, 33.8%; in the assay with NCI/ADR-RES ovarian, -4.28% (active); in the assay on T-47D breast, 81%; with BT-549 breast, -35.7% (active). In addition, the growth was -35.3% (active) with MDA-MB-435 melanoma; 45.4% in the assay with SW-620 colon; 12.9% with MCF7 breast; 4.25% (active) with HCT-116 colon; 10.8% in the assay with HCC-2998 colon.

The values are drawn from PubChem BioAssay (NCI).
